Screening data deposited in PubChem BioAssay by National Center for Advancing Translational Sciences (NCATS).
D1 PAM: enhances dopamine response at the human D1 receptor | HEK293 TREx D1 cells, calcium flux, dopamine EC20 potentiation | P21728 | potentiation, % at 10 µM | actives 0.036% (n = 360,000); in the data active = potentiation above about 30%
Target sequence (P21728 whole entry, looked up): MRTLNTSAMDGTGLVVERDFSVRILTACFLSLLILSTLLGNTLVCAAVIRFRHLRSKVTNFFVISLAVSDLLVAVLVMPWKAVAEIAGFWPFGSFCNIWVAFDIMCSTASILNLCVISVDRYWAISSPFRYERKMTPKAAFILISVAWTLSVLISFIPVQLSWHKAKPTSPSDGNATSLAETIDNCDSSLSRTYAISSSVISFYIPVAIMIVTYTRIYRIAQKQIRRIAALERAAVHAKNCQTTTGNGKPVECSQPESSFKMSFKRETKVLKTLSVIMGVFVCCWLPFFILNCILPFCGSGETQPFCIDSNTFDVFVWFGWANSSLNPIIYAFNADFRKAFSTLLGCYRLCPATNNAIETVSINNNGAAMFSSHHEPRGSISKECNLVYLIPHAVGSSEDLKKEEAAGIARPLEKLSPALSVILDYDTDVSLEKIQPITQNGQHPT
TRHR enhancer: allosteric enhancers of human TRH receptor; P34981; TRHR cells, fluo-8 calcium fluorescence, EC20 TRH enhancement; enhancement, % at 2 µM; actives 0.66% (n = 360,000); in the data active = enhancement above about 30%
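TRHR-expressing cells loaded with fluo-8 calcium dye were read kinetically (ex 480/em 530) during compound addition, then stimulated with an EC20 of TRH (10 nM final). Enhancement of the Gq-mediated intracellular calcium response was scored.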
D1 agonist: agonists of human D1 dopamine receptor | HEK293 T-REx D1 cells, calcium flux, agonist mode | activation, % at 2 µM | actives 1% (n = 360,000)
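Agonism was scored from calcium flux recorded over 180 s (1 read/s) after pintool compound addition, following a 10-cycle baseline. Cells were inducible force-coupled HEK293 TREx D1, plated overnight at 30 C and loaded with no-wash calcium dye.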
TRHR ag: TRH receptor (human) agonism | TRHR cells, calcium flux fluo-8, FDSS agonist mode | activation, % at 2 µM | actives 0.18% (n = 360,000) | AID 493084
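Agonist-mode FDSS calcium read (Ex 480/Em 530, 1 s cycles) in 1536-well TRHR cells with fluo-8 dye, after 10-cycle baseline and 23 nL compound addition; TRH at EC20 (10 nM final) added afterwards for the enhancer phase.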
D1 antagonist: human D1 dopamine receptor antagonism; P21728; HEK293 TREx D1 cells, calcium flux, dopamine EC80; hits give low values; activity change, negative = inhibition, % at 10 µM; actives 3.2% (n = 360,000); in the data active = activity change below about -30%
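Allosteric or orthosteric antagonism assessed as attenuation of the calcium response to EC80 dopamine, added 180 s after compound, in induced HEK293 Trex D1 cells loaded with no-wash calcium dye.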
Hits are given with their value; n = inactive; ! = not confirmed by another sample. Hits are enriched below; roughly 4.7% of the tested compounds scored in any of these assays. Rule as the data show it, unless noted: active = activation above about 30%; inactive = the rest.

SMILES	D1 PAM	TRHR enhancer	D1 agonist	TRHR ag	D1 antagonist
O=C1CCCN1CCCNc1ccc2nnc(CCC(=O)N3CCN(c4ccc(F)cc4)CC3)n2n1	n	n	n	n	n
CCN(CC(=O)Nc1ccccc1C(F)(F)F)C(=O)CCS(=O)(=O)c1ccc(Cl)cc1	n	n	n	n	-30
COc1ccc(CCC(=O)NCCc2ccc(OC)c(OC)c2)cc1	n	n	n	n	n
CCCOC(=O)c1c(NC(=O)/C=C/c2cnn(C)c2C)sc(C(=O)OCC)c1C	n	n	n	n	n
CN(C)c1ccc(CN(CC2CCCO2)C(=O)COc2ccc(Cl)cc2)cc1 (stereo unspecified)	n	n	n	n	n
COc1ccc(Cc2noc(CN3CCN(c4ccc(Cl)cn4)CC3)n2)cc1OC	n	n	n	n	-30.9
Cc1cc(C)c(C)c(OCCOCCNCc2ccccc2)c1	n	n	32.7	n	n
O=C(Cn1cc2c(n1)CCCCC2)N1CCc2ccccc21	n	n	n	n	-75.7
CCOC(=O)C1=C(COC(=O)/C=C/c2cc(OC)c(OC)c(OC)c2)NC(=O)NC1C (stereo unspecified)	n	n	n	n	-39
CCn1c(=O)c(C(=O)NNC(=O)c2ccccc2F)c(O)c2ccccc21	n	n	83.5	42.9	-41.8
COc1ccc(-c2ccc3c(N)c(C(=O)Nc4cccc(C)c4)sc3n2)cc1	n	n	n	n	n
Cc1oc(-c2ccc(Cl)cc2)nc1CN1CCC(C(=O)NCCCN2CCCC2=O)CC1	n	n	n	n	n
COc1ccc(C(=O)Nc2ccc(NC(=O)c3cccs3)cn2)cc1	n	n	n	n	-35
O=C(Cn1cnc2ccccc2c1=O)N1CCN(c2ccccc2)CC1	n	n	n	n	-36
CC(=O)N1c2ccc(S(=O)(=O)N3CCC(C(=O)N4CCCC(C)C4)CC3)cc2CC1C (stereo unspecified)	n	n	n	n	n
O=C(Nc1c2c(nc3ccccc13)CCCC2)c1ccccc1F	n	n	n	n	-37
CCCOc1ccc(CN(C(=O)c2nc(SC(C)C)ncc2Cl)C2CCS(=O)(=O)C2)cc1 (stereo unspecified)	n	n	n	n	n
O=C(CCC(=O)Nc1ccccc1Cl)NNC(=O)NC1CCCCC1	n	n	n	n	n
CCN(CC1CCCN(CCc2cccc(OC)c2)C1)C(=O)C=C(C)C (stereo unspecified)	n	n	n	n	n
O=C(c1cccc(C(F)(F)F)c1)N1CCCC1	n	n	n	n	n
CCC1CCCCN1C(=O)c1cc(COc2ccc(-n3cncn3)cc2)on1 (stereo unspecified)	n	n	n	n	-34
O=S(=O)(c1ccc(F)cc1)N1CCC(N2CCCCCC2)CC1	n	n	n	n	n
N#CC1(Nc2ccccc2)C(=O)Nc2ccccc21 (stereo unspecified)	n	n	n	n	n
CCCNC(=O)COCc1cc(-c2ccc(F)cc2)on1	n	n	n	n	n
CC(C)NC(=S)N/N=C/c1cc(Br)ccc1O	n	n	n	n	-58
SMILES	D1 PAM	TRHR enhancer	D1 agonist	TRHR ag	D1 antagonist
Cc1cc(C)c2oc(C(=O)Nc3ccc(S(=O)(=O)N4CCCCC4)cc3)cc(=O)c2c1	n	n	n	n	n
COc1ccc(NC(=O)CCS(=O)(=O)c2nc(-c3cccs3)cc(C(F)(F)F)n2)cc1OC	n	n	n	n	n
Cn1c(CCNC(=O)c2ccccc2F)nnc1SCC(=O)Nc1ccccc1F	n	n	n	n	n
COc1cc2c(c(OC)c1OC)-c1c(cc(OC)c(OC)c1OC)C[C@H](C)[C@H](C)C2	n	n	n	n	n
CC(C)(O)CNC(=O)Nc1ccc(Cl)c(Cl)c1	n	n	n	n	n
O=C(CC1Sc2ncnn2C1=O)Nc1ccccc1 (stereo unspecified)	n	30.3	n	n	n
Nc1c(C(=O)Nc2nc3ccccc3s2)sc2nc(-c3cccs3)ccc12	n	n	112	n	n
OC(c1cc(-c2ccc(Cl)cc2)nc2ccccc12)C1CCCCN1 (stereo unspecified)	n	n	n	n	n
O=S(=O)(c1ccccc1)N1CCN(c2ccnc3cc(Cl)ccc23)CC1	n	n	n	n	-41
O=C(Nc1ccc(N2CCOCC2)cc1)c1ccc2nc(-c3ccco3)c(-c3ccco3)nc2c1	n	n	n	n	n
COc1ccc(NC(=O)NNC(=O)COc2ccc3cc(Br)ccc3c2)c(OC)c1	n	n	n	n	-32
